# ChEMBL document CHEMBL3988442, “University of Dundee, Small-Polar-MMV Screening Library” (2021)
# Several values for one entry are separate records, joined by “and”; a condition that tells them apart may be missing. Equal entries are not always repeated. About 290 (0.85%) of roughly 34,000 compounds showed an effect of 50% or more. This excerpt belongs to a sample that is enriched for strong results.
# Test system: Plasmodium falciparum
# Test: Plasmodium falciparum sporozoite viability assay
# Format: functional, organism-based
# Parameters: scale not given: in the data most compounds retested in dose-response had high values
SMILES,Percent Effect,Percent Effect (10 mM as filed; unlikely as a test dose)
Cc1cnn(CC2CN(Cc3nc4ccccc4nc3C)CCO2)c1 (stereo unspecified),-7.63%,–
CC(CCc1ccccc1)N1CCC(C(=O)Nc2cnccn2)CC1 (stereo unspecified),-2.997%,–
Cc1nccn1CCCC(=O)N1CCCC(c2noc(C(C)C)n2)C1 (stereo unspecified),1.926%,–
Cn1cc(CN2CCC3(CC2)CC(Nc2nccs2)CO3)cn1.O=C(O)C(F)(F)F (stereo unspecified),18.81%,–
c1ccc(-c2noc(CN3CCc4cncnc4C3)n2)nc1,–,68.57% and 81.28% and 66.45%
CCc1[nH]ncc1C(=O)N1CCCC(n2cncn2)C1 (stereo unspecified),-4.375%,–
C[C@@H]1CN(Cc2ccccn2)C[C@]12CCN(Cc1cccnc1)C2=O.O=C(O)C(F)(F)F.O=C(O)C(F)(F)F.O=C(O)C(F)(F)F,-3.791%,–
O=C(Cn1cnc2cc3c(cc21)OCCCO3)NCCc1ccccc1,–,3.571% and -13.25% and -3.678%
Cc1nccn1C1CCCN(C(=O)c2sccc2-n2cnnn2)C1 (stereo unspecified),-0.2931%,–
O=C(CC1CC1)N1Cc2nccn2CC(Cn2ncccc2=O)C1 (stereo unspecified),1.18%,–
CCC1CN(C(=O)c2ccc(O)cn2)CCC(=O)N1Cc1ccccc1 (stereo unspecified),–,75.08% and 82.46%
Cl.Cl.O=C([C@H]1CCCN1)N1CC2(CCNCC2)c2cc(Cl)ccc21,12.41%,–
c1ccc2oc(CN3CCCC3c3noc(C4CC4)n3)nc2c1 (stereo unspecified),8.668%,–
OCC1CCCN1c1cc(NCCc2ccsc2)ncn1 (stereo unspecified),–,86.32% and 73.55%
CN[C@@H]1CCC[C@@H](Oc2ccccc2Oc2ccc(C)cc2)[C@@H]1O,14.14%,–
Cc1ccncc1CN1CCOCC1c1[nH]ncc1C (stereo unspecified),-4.491%,–
CCCn1cc(NC(=O)c2ccc(S(C)(=O)=O)cc2)ccc1=O,-6.389%,–
COc1ccccc1-n1cc(C(=O)NCCCn2nc(C)nc2C)cn1,3.022%,–
C[C@H](NS(C)(=O)=O)C(=O)NCc1cc(-c2ccco2)n(CC(F)(F)F)n1,3.472%,–
CCc1n[nH]c(C(=O)NCCn2nccc2C)c1C,–,28.41% and 66.23% and 77.05%
CNC(=O)CCNC(=O)CCc1c(C)nc2cc(O)nn2c1C,8.263%,–
O=C(O)C(F)(F)F.O=C([C@H]1C[C@H]2OCC[C@H]2N(CCc2ccccc2)C1)N1CCCCO1,-6.171%,–
Cc1cccc(NC2CCN(C(=O)Nc3ccncc3)CC2)n1,–,-1.906% and 4.517% and 18.88%

SMILES,Percent Effect,Percent Effect (10 mM as filed; unlikely as a test dose)
COCCOc1ccc(S(=O)(=O)Nc2cccc(O)c2F)cc1C,–,65.91% and 54.13%
CS(=O)(=O)CCSc1nnc(Cc2ccccc2F)o1,-5.789%,–
Cn1cnnc1C1CCN(C(=O)CCCOc2ccccc2F)CC1,–,83.01% and 69.05% and 60.83%
CCN(C(=O)c1cnc(-c2ccc3c(c2)OCO3)s1)C1CC1,–,-15.93% and -34.81%
CCn1cc(CN2CCCN(C(=O)c3ccccc3OC)CC2)cn1,5.544%,–
COCCN1CCC2(CCN(C(=O)c3ccc(F)cc3)CC2)C1=O,6.318%,–
COc1ccccc1OCCNC(=O)CN1CCc2cncnc2C1,-7.271%,–
O=C(N[C@@H]1CC[C@@H](N2CCCC2)[C@@H]1O)c1cc2ccccc2[nH]1,4.476%,–
Cc1cc(C)nc(C2CCN(C(=O)c3cnc(N(C)C)nc3)C2)n1 (stereo unspecified),-0.8427%,–
CN(CC(=O)NCc1ccco1)Cc1nc2c(s1)CCCC2,–,18.7% and 19.42%
Cc1cnn(CCNCc2c(C(C)C)nn(C)c2Cl)c1,-5.882%,–
Cl.Cn1ncc2c1CCCC2NCc1cccc(F)c1 (stereo unspecified),-6.761%,–
COc1cccc(CN2CCCCCC2c2cccc(C)c2)c1O (stereo unspecified),–,44.13% and 43.49% and 59.81%
CC(NC(=O)NCCCn1cncn1)c1ccc2c(c1)CC(=O)N2 (stereo unspecified),3.485%,–
CS(=O)(=O)NC1CCCN(C(=O)NCc2ccoc2)C1 (stereo unspecified),4.932%,–
CC1COCCN1C(=O)COc1cccc(Oc2ccccn2)c1 (stereo unspecified),–,-6.319% and -6.647% and 2.396%
O=C(Nc1cc(C2CCOCC2)[nH]n1)c1cscn1,17.19%,–
Cc1ncc2c(n1)CN(Cc1nnc(-c3occc3C)o1)CC2,–,65.26% and 48.37% and 69.52%
CNC(=O)CC1CC2(CCN(S(C)(=O)=O)CC2)c2ccccc21 (stereo unspecified),-20.92%,–
CC(C)Nc1nc(O)cc(C2CC(=O)N(Cc3ccccn3)C2)n1.Cl (stereo unspecified),10.31%,–
CN(C)CCCn1cnc2cc(NC(=O)c3n[nH]c4c3CCC4)ccc21,–,-35.39% and -25.92%
CCc1noc(CN(Cc2ccc3c(c2)OCO3)C2CCCC2)n1,–,55.13% and 62.45% and 59.26%
CC(C)c1noc(C(C)Nc2nccc(CCC(F)(F)F)n2)n1 (stereo unspecified),–,1.671% and -0.3266%

SMILES,Percent Effect,Percent Effect (10 mM as filed; unlikely as a test dose)
Cl.Fc1ccccc1OCCc1cc(C2CNCCO2)n[nH]1 (stereo unspecified),-0.03121%,–
COc1ccc2cc(C(=O)N3CCCC(n4ccnc4C)C3)[nH]c2c1 (stereo unspecified),-4.765%,–
CC(=O)N1Cc2ccccc2C[C@H]1C(=O)Nc1ccccn1,–,80.79% and 67.33%
O=C(O)[C@@H]1CN(C(=O)CC2CCCC2)C[C@H]1c1ccc(F)cc1,4.737%,–
CC(C(=O)N1CCN(Cc2ccc3c(c2)OCO3)CC1)n1ccnc1 (stereo unspecified),3.608%,–
Cc1nc(C(=O)NCc2ccccn2)cc(C2CCCN2)n1 (stereo unspecified),15.86%,–
COc1ccc(CN2CCO[C@H]3CN(C(=O)C4CC4)CC[C@H]3C2=O)cc1,-7.815%,–
Cc1nc(N(CCC(N)=O)Cc2ccccc2)c2nc(C)oc2n1,2.982%,–
O=C(c1ccc(C2CCCO2)s1)N1CCS(=O)(=O)CC1 (stereo unspecified),–,6.394% and 9.158% and -11.41%
CCN(CC)S(=O)(=O)c1cc2c3c(c1)c(C)cc(=O)n3CC2,16.61%,–
c1csc(-c2nc(CN3CCOC(Cn4cncn4)C3)cs2)c1 (stereo unspecified),–,44.25% and 56.8% and 40.33%
CC(=O)c1cnc(N(C)Cc2cnc3ccccc3n2)nc1C,–,-14.78% and -20.36%
CN(C)c1cc(N2CCN(c3ccccn3)CC2)ncn1,-18.98%,–
CNc1nc2c(s1)C(=O)CN(C(=O)[C@@H](N)Cc1cccc(OC)c1)C2,-10.92%,–
CN(C)CCN1C(=O)CC[C@@H]2[C@H]1CCN2Cc1cccc(C#N)c1.O=C(O)C(F)(F)F.O=C(O)C(F)(F)F,-0.2577%,–
Cc1nnc2n1CCN(C(=O)c1cc(C)n(-c3ccccn3)c1C)C2,–,-4.516% and -0.613% and 8.394%
Cc1nccc(-c2cccc(-c3ccn(CC4CCNC4)n3)c2)n1 (stereo unspecified),–,-3.675% and -28.15% and -23.4%
NC(=O)C1CN(C(=O)Nc2ccc(SC(F)(F)F)cc2)CCO1 (stereo unspecified),26.37%,–
c1cncc(CN2CCCC3(COCCN(c4cncnc4)C3)C2)c1 (stereo unspecified),-1.976%,–
Cc1cc(CN2CCC3(CC2)C(=O)NCCN3CC2CC2)oc1C,-0.5945%,–
Cc1ccccc1OCCC(=O)N1CCC(c2nncn2C)CC1,–,2.17% and -2.919% and 0.9191%
Cc1ccc(C2CN(Cc3cccc4[nH]ccc34)CCO2)nc1 (stereo unspecified),9.691%,–
O=C(NCc1ccccc1F)N1CCC(C2OCCO2)CC1,0.1127%,–

SMILES,Percent Effect,Percent Effect (10 mM as filed; unlikely as a test dose)
CN1CCN(Cc2cn3c(n2)CN(C2CCOCC2)CC3)CC1.O=C(O)C(F)(F)F.O=C(O)C(F)(F)F.O=C(O)C(F)(F)F,10.57%,–
c1ccc(-c2nccc(N3CCc4c(ncn4C4CC4)C3)n2)cc1,–,47.31% and 54.94% and 44.8%
O=C(Nc1cccnc1)[C@H]1C[C@H]2OCC[C@H]2N(C(=O)c2ccsc2)C1.O=C(O)C(F)(F)F,-9.732%,–
CC(=O)NCCC(=O)NCc1cc(Br)ccc1OC(F)F,-22.55%,–
O=C(Nc1cccc(Cl)c1)c1nn(C2CCS(=O)(=O)C2)c2c1CCCC2 (stereo unspecified),–,70.24% and 80.75% and 81.2%
CCCN1Cc2ccccc2CC1C(=O)NC (stereo unspecified),-3.834%,–
COc1ccc(CN(C)[C@@H]2CN(C(=O)c3cnn(C)c3)C[C@H]2O)cc1,2.355%,–
COc1ccc(-c2noc(-c3ccc(N4CCC[C@H]4CO)nc3)n2)cc1,–,49.77% and 66.78% and 41.57%
COCCn1ccc2c(C(=O)Nc3nc4c(s3)CCC4)cccc21,–,69.11% and 95.7% and 86.17%
CN1CC(=O)N(c2cccc(F)c2)CC12CCN(CC1CC1)C2.O=C(O)C(F)(F)F.O=C(O)C(F)(F)F (stereo unspecified),-25.37%,–
Cc1noc(C)c1CC(=O)N1CCCC(n2ccnc2C)C1 (stereo unspecified),-6.625%,–
CC1CCc2nn(CCNC(=O)Cc3ccccc3F)c(=O)cc2C1 (stereo unspecified),–,-25.04% and -6.135% and -21.75%
CCCNC(=O)c1ncn2c1CN(CC(C)C)S(=O)(=O)c1ccccc1-2,20.71%,–
CSc1ccc(CNC2CCCc3c2cnn3C)cc1.Cl (stereo unspecified),2.328%,–
CCCN(C(=O)c1cnccn1)c1nc2c(s1)CCc1c-2cnn1C,1.308%,–
COCCN(C(=O)c1cnccn1)c1nc2c(s1)CCc1c-2cnn1C,-10.14%,–
c1cc(CN2CCCC(c3nnc(-c4cnccn4)o3)C2)ccn1 (stereo unspecified),8.33%,–
CN1CCOC(CNC(=O)CCCOc2cccc(F)c2)C1 (stereo unspecified),–,7.848% and 7.883% and 5.332%
Cc1cs/c(=N/C(=O)c2csc(NCC(C)C)n2)[nH]1,–,-15.12% and -26.88%
Cn1ncc2ccc(C3CCCN(C(=O)Cc4cccs4)C3)nc21 (stereo unspecified),10.94%,–
Fc1cnc(N2C[C@@H]3C[C@@H](c4nc(C5CC5)cs4)O[C@@H]3C2)nc1.O=C(O)C(F)(F)F,-20.62%,–
CCC1CCCCN1C(=O)c1ccnc(N(C)C)c1 (stereo unspecified),0.6463%,–
